The source of these data is article PMC7862700, “An all-to-all approach to the identification of sequence-specific readers for epigenetic DNA modifications on cytosine”.

Common to all, as to assay: DAPPL (digital affinity profiling via proximity ligation, sequencing); 10 mM Tris-HCl pH 7.5, 50 mM NaCl, 1 mM DTT, 4% glycerol, room temperature, 30 min; GST-TFs on glutathione beads, 16-mer random dsDNA library, 0.1% formaldehyde crosslink after washing; high values mean tight binding
Common to all, as to settings: protein: recombinant; tags: N-terminal GST; dsDNA, one strand shown

The target of one assay is T1, FLI1 (Homo sapiens, UniProt Q01543 1-452).
T1 sequence: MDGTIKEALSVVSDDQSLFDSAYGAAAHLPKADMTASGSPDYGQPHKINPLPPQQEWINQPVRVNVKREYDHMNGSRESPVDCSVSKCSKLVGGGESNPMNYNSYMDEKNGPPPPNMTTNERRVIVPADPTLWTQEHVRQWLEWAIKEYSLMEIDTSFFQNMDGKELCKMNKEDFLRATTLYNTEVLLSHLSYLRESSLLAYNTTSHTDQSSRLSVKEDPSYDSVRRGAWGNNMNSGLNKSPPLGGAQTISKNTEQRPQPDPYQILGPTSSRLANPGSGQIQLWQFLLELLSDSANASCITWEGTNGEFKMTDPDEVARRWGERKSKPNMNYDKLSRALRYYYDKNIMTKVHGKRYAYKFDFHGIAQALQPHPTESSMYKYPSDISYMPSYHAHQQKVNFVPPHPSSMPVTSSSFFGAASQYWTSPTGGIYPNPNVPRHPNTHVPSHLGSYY
The method in brief: (§1)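 Binding signal is defined as a hexamer's read frequency for one factor over its frequency for the tag-only sample. To obtain reads, GST-fused human transcription factors were expressed in yeast, captured on glutathione beads, barcoded with DNA and pooled with that sample. Pools met 200 nmole of a 16-mer random double-stranded DNA library in Tris/NaCl/DTT/glycerol buffer for 30 min at room temperature before washing, 0.1% formaldehyde crosslinking, proximity ligation (BsaI/T4 ligase, 1 h, 37 °C), PCR and Illumina NextSeq500 sequencing.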

The target in the next assay is T2, ELK1 (Homo sapiens, UniProt P19419 1-428).
T2 sequence: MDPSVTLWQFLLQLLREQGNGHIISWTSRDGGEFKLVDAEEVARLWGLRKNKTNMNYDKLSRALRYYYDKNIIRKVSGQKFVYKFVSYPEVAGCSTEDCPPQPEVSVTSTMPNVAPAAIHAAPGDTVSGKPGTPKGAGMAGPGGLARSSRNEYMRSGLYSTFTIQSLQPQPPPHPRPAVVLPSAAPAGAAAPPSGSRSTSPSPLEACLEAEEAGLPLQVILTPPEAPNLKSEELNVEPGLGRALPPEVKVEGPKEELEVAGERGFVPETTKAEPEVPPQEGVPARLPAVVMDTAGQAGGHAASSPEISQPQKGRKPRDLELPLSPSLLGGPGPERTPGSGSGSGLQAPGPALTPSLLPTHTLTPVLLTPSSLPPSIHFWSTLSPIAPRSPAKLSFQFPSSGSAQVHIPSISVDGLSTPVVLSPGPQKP
In short, it runs like this: as §1

The target of the next assay is T3, GABPA (Homo sapiens, UniProt Q06546 1-454).
T3 sequence: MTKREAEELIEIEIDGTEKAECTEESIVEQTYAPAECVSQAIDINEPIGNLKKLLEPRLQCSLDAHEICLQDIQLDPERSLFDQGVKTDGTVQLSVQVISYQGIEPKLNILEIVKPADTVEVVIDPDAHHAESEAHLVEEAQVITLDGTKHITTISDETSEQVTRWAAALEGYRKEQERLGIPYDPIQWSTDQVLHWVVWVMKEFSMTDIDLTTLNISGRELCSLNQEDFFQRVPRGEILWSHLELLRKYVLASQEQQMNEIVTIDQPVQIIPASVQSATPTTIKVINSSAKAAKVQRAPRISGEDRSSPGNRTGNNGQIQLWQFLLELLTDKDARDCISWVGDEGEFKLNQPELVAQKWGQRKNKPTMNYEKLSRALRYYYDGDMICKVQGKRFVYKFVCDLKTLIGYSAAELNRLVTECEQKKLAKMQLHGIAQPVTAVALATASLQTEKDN
The method in brief: as §1

The target in a further assay is T4, ERG (Homo sapiens, UniProt P11308 1-479).
T4 sequence: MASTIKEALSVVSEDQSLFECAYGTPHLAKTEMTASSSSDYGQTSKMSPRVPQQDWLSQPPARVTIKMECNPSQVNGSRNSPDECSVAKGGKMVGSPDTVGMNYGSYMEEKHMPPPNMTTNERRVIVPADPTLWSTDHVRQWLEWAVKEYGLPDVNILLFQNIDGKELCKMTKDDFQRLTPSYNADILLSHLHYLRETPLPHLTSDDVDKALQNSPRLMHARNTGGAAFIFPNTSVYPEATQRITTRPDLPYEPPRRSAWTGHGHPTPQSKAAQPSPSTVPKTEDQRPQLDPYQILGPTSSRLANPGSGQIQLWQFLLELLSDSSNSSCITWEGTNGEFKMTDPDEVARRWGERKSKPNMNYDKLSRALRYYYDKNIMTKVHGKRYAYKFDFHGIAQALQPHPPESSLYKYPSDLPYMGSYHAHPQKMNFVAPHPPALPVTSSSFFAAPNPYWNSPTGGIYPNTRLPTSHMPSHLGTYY
In short, it runs like this:
as §1

The next assay concerns the target ELF1 (Homo sapiens, UniProt P32519 1-619). The method in brief: as §1
A further assay addresses T5, EHF (Homo sapiens, UniProt Q9NZC4 1-300).
T5 sequence: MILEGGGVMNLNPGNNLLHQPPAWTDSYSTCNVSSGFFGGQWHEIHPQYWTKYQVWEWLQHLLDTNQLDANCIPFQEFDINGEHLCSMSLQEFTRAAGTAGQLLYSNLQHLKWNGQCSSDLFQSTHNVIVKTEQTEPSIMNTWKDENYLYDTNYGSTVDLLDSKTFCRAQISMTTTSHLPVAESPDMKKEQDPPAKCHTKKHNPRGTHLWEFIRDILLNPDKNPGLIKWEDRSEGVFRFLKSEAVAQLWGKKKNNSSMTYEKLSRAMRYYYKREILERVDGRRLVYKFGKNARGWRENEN
The method in brief: as §1

A further assay addresses SPI1 (Homo sapiens, UniProt P17947 1-270). The method in brief: as §1
The target of a further assay is SPIB (Homo sapiens, UniProt Q01892 1-262). The method in brief: as §1
The target in another assay is T6, ELK3 (Homo sapiens, UniProt P41970 1-407).
T6 sequence: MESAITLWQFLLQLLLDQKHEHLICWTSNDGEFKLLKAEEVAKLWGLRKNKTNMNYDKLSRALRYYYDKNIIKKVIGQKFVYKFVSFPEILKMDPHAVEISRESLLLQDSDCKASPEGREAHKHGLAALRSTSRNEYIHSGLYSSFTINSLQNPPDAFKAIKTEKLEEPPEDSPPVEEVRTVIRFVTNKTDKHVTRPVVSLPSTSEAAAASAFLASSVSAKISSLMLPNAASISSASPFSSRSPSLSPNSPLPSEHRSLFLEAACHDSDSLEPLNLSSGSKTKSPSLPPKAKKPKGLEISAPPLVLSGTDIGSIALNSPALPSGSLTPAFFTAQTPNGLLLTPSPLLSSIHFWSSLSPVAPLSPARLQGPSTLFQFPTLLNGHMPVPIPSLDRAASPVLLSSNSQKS
In short, it runs like this: as §1

For another assay, the target named is T7, FEV (Homo sapiens, UniProt Q99581 1-238).
T7 sequence: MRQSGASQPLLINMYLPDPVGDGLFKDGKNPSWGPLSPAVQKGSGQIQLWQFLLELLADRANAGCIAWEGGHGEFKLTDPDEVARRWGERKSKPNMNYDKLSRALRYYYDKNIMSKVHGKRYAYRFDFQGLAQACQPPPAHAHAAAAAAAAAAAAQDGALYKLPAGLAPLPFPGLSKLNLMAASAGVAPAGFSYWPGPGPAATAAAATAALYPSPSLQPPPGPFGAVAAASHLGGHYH
In short, it runs like this: as §1

The target of the next assay is ETV5 (Homo sapiens, UniProt P41161 1-510). The method in brief:
as §1

Another assay addresses T8, SPIC (Homo sapiens, UniProt Q8N5J4 1-248).
T8 sequence: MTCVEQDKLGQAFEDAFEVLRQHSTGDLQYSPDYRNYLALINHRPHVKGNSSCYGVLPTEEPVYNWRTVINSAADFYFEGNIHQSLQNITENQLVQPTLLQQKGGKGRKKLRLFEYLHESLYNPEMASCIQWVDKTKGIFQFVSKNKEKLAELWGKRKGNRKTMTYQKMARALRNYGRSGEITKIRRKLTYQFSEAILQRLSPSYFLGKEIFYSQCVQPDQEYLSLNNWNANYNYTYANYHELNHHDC
The method in brief:
as §1

The next assay addresses ELF4 (Homo sapiens, UniProt Q99607 1-663). In short, it runs like this: as §1
The next assay concerns the target T9, ELK4 (Homo sapiens, UniProt P28324-2 1-405).
T9 sequence: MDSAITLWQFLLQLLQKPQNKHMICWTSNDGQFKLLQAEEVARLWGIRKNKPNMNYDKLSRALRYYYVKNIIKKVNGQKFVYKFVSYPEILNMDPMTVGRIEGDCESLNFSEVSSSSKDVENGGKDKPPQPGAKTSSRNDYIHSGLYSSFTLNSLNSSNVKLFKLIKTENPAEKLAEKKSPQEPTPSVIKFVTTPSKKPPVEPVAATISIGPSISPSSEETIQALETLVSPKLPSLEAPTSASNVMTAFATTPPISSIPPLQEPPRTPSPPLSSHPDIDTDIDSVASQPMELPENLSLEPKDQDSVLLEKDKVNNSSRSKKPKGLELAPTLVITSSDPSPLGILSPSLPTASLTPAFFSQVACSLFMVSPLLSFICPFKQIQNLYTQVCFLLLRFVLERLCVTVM
The method in brief:
as §1

A further assay has as its target T10, ETV2 (Homo sapiens, UniProt O00321 1-342).
T10 sequence: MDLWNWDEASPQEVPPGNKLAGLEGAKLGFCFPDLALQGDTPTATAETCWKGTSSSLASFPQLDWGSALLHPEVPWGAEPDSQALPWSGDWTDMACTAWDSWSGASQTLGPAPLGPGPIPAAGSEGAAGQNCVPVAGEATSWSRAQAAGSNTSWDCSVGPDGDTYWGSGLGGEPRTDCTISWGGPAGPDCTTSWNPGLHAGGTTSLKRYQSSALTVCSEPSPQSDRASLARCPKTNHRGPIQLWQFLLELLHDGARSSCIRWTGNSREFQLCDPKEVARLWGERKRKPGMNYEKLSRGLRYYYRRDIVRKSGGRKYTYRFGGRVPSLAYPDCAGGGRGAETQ
The method in brief:
as §1

The next assay deals with T11, ELF3 (Homo sapiens, UniProt P78545 1-371).
T11 sequence: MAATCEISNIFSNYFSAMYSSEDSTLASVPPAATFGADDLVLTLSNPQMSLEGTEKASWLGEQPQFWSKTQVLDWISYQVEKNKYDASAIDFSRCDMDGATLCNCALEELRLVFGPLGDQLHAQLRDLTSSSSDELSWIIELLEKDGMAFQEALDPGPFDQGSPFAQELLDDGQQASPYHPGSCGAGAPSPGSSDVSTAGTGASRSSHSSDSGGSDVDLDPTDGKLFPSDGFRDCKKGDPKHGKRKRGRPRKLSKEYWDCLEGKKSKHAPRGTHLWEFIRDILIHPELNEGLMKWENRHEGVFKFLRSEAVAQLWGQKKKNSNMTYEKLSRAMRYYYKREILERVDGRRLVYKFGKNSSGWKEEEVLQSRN
The method in brief:
as §1

For the next assay, the target named is ETV1 (Homo sapiens, UniProt P50549 1-477). In short, it runs like this:
as §1

ETV1, sequence (P50549 whole entry): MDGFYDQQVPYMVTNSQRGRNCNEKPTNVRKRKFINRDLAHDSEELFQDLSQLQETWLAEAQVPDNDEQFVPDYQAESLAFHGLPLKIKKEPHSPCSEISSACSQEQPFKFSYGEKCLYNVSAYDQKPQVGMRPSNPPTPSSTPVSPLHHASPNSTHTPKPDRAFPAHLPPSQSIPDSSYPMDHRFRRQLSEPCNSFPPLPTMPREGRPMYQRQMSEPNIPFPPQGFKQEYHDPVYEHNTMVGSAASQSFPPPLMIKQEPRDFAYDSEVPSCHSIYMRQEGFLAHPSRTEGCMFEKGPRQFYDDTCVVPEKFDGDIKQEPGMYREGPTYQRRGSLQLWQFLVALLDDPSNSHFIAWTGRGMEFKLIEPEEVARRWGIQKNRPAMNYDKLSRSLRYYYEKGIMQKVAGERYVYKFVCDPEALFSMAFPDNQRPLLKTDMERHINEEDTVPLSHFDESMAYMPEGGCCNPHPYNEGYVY
ETV5, sequence (P41161 whole entry): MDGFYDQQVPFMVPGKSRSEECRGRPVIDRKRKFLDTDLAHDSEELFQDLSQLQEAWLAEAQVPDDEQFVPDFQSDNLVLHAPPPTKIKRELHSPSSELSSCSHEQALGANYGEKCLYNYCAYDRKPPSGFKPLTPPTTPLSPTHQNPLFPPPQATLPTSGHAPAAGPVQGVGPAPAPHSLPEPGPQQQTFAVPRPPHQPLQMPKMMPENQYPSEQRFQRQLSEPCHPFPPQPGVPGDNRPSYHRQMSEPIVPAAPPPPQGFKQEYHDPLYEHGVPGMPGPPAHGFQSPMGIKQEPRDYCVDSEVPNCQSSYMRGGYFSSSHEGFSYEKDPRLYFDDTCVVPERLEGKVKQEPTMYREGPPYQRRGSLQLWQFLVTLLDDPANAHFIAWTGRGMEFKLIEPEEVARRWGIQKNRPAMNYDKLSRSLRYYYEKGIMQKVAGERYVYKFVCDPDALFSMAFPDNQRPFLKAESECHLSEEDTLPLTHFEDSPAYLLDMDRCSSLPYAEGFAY
SPIB, sequence (Q01892 whole entry): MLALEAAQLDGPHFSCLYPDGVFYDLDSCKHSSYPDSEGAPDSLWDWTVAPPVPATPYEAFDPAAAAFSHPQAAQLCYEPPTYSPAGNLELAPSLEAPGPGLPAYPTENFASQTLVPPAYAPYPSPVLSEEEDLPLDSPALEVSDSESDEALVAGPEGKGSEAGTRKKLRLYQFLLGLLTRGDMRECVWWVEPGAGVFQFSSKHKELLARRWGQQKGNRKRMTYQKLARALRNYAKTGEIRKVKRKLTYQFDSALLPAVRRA
ELF1, sequence (P32519 whole entry): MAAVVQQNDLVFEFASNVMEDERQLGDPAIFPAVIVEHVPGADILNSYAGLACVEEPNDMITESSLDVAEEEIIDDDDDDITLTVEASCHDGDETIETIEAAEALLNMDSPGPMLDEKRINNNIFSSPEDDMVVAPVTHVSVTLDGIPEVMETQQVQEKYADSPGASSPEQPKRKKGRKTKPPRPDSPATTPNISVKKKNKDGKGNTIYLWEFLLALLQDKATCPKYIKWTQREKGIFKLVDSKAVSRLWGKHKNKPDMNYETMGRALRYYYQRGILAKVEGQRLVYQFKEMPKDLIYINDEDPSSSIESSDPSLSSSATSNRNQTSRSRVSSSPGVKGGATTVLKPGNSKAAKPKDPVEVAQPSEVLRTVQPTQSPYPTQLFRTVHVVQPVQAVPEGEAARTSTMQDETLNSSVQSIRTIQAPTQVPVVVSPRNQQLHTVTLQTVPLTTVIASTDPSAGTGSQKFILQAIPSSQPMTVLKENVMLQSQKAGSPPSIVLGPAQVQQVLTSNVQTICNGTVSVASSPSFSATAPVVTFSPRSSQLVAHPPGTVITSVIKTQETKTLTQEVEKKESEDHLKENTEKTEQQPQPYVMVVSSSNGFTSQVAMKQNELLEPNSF
ELF4, sequence (Q99607 whole entry): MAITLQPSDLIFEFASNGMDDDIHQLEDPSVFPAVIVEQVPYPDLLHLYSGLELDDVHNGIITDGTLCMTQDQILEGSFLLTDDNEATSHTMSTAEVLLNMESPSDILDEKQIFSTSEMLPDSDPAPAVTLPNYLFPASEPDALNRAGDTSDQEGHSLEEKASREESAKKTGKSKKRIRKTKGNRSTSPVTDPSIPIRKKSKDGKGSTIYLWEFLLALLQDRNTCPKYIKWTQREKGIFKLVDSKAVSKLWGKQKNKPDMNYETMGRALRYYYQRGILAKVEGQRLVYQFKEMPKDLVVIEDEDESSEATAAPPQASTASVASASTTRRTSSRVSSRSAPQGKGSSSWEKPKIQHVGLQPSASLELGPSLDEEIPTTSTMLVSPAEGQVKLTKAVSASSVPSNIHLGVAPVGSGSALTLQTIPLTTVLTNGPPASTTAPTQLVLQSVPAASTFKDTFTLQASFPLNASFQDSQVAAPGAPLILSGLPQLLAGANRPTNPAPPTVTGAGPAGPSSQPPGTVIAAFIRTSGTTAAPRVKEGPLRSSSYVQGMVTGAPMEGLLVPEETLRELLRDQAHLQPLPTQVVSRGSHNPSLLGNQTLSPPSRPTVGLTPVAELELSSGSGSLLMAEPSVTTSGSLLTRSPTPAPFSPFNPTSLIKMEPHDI

CGACAC: the binding signal with FLI1 was 1.18 fold enrichment (6-mer frequency, TF over GST control); with ELK1 it was 1.14 fold enrichment (6-mer frequency, TF over GST control); with GABPA, 1.16 fold enrichment (6-mer frequency, TF over GST control); with ERG, 1.23 fold enrichment (6-mer frequency, TF over GST control); with ELF1, 1.24 fold enrichment (6-mer frequency, TF over GST control); with EHF, 1.19 fold enrichment (6-mer frequency, TF over GST control). The binding signal with SPI1 was 1.2 fold enrichment (6-mer frequency, TF over GST control); with SPIB it was 1.25 fold enrichment (6-mer frequency, TF over GST control); with ELK3 it was 1.14 fold enrichment (6-mer frequency, TF over GST control); in the assay with FEV it was 1.21 fold enrichment (6-mer frequency, TF over GST control); with ETV5, 1.13 fold enrichment (6-mer frequency, TF over GST control); with SPIC it was 1.15 fold enrichment (6-mer frequency, TF over GST control). Further, the binding signal with ELF4 is 1.21 fold enrichment (6-mer frequency, TF over GST control); in the assay with ELK4 it was 1.14 fold enrichment (6-mer frequency, TF over GST control); with ETV2, 1.15 fold enrichment (6-mer frequency, TF over GST control); with ELF3, 1.04 fold enrichment (6-mer frequency, TF over GST control); with ETV1, 1.16 fold enrichment (6-mer frequency, TF over GST control).
